According to the supplement of paper PMC10849652:
About 7,900 targets were measured; listed, in parts, are those with a hit and a random draw of the rest. About 0.6% of all pairs of compound and target were hits. A number with no mark means an inactive call.

Legend:
Assay in all cases: log2 fold change, soluble protein after heating vs DMSO (PISA); higher = thermal stabilisation; K562 cells, 10 uM, 30 min; active = over 0.2 and 3.5 SD of the protein, either way, in both replicates (recomputed)
[1] = target: YAE1 (UniProt Q9NRH1)
Procedure, shortened: (§1)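 K562 cells at 2×10^6 cells/mL were given 10 μM compound for 30 min. Aliquots then went through 3 min of heating across 48°C-58°C, were pooled, and were extracted in PBS with 0.5% NP-40 at 4°C, and the supernatant after 21,000xg for 90 min was quantified by TMTpro 16plex LC-MS/MS with channel sums equalised. Thermal stability relative to control samples, from duplicates, is given as log2 fold change.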

[2] = target: YBX1 (UniProt P67809)
Procedure, shortened: as §1

[3] = target: YES1 (UniProt P07947)
Procedure, shortened: as §1

[4] = target: YIPF4 (UniProt Q9BSR8)
Procedure, shortened: as §1

[5] = target: YIPF5 isoform 3 (UniProt Q969M3)
Procedure, shortened: as §1

[6] = target: YIPF6 (UniProt Q96EC8)
Procedure, shortened: as §1

[7] = target: YLPM1 (UniProt P49750)
Procedure, shortened: as §1

[8] = target: YOD1 (UniProt Q5VVQ6)
Procedure, shortened: as §1

[9] = target: YPEL5 (UniProt P62699)
Procedure, shortened: as §1

[10] = target: YWHAB (UniProt P31946)
Procedure, shortened: as §1

[11] = target: YWHAQ (UniProt P27348)
Procedure, shortened: as §1

[12] = target: YWHAZ (UniProt E7ESK7)
Procedure, shortened: as §1

[13] = target: YWHAZ (UniProt P63104)
Procedure, shortened: as §1

[14] = target: YY1 (UniProt P25490)
Procedure, shortened: as §1

[15] = target: ZADH2 (UniProt Q8N4Q0)
Procedure, shortened: as §1

[16] = target: ZBTB21 (UniProt Q9ULJ3)
Procedure, shortened: as §1

[17] = target: ZBTB43 (UniProt O43298)
Procedure, shortened: as §1

[18] = target: ZC3H18 (UniProt Q86VM9)
Procedure, shortened: as §1

[19] = target: ZBTB17 isoform 2 (UniProt Q13105)
Procedure, shortened: as §1

Chain of YPEL5 (P62699 whole entry, looked up): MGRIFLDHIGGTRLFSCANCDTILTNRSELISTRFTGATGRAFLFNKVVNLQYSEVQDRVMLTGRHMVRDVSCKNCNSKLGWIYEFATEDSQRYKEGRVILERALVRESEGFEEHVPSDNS
Chain of YIPF5 isoform 3 (Q969M3 whole entry, looked up, canonical isoform): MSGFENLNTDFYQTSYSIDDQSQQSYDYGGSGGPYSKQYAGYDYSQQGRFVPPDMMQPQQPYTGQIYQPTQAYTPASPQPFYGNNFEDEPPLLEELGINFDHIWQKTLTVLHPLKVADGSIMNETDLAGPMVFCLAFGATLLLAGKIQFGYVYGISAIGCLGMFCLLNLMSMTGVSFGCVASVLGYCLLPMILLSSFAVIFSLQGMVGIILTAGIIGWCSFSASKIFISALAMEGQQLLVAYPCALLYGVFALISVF
Chain of YWHAB (P31946 whole entry, looked up): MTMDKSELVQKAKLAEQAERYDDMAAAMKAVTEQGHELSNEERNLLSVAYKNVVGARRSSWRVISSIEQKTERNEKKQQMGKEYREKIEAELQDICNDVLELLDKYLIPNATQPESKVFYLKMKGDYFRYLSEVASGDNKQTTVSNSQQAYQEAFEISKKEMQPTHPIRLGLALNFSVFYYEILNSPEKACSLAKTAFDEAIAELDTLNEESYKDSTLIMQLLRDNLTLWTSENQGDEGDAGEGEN
Chain of ZADH2 (Q8N4Q0 whole entry, looked up): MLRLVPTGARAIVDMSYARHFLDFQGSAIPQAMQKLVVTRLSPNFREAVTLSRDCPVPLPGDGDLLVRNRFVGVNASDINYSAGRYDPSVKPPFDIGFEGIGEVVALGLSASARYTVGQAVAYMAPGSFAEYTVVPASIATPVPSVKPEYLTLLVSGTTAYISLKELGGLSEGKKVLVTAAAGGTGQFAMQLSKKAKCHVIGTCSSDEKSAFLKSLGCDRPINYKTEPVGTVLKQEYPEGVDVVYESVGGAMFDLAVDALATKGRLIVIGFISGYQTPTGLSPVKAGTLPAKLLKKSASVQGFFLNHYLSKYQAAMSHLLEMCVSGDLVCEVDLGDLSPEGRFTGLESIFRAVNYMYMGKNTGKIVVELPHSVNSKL
Chain of YWHAQ (P27348 whole entry, looked up): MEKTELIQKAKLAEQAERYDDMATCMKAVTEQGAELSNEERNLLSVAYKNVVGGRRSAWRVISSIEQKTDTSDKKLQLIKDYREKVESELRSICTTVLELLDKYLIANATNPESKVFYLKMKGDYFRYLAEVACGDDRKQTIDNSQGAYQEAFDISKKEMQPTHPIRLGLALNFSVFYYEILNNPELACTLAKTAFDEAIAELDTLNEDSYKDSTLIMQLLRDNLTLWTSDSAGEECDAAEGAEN
Chain of YWHAZ (UniProt P63104) (P63104 whole entry, looked up): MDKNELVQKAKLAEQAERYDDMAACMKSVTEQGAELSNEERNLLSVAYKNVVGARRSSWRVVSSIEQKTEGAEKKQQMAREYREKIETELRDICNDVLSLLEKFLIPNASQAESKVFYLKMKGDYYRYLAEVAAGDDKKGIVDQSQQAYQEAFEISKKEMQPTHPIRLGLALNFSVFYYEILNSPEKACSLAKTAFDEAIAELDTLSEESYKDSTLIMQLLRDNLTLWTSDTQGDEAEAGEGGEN
Chain of YY1 (P25490 whole entry, looked up): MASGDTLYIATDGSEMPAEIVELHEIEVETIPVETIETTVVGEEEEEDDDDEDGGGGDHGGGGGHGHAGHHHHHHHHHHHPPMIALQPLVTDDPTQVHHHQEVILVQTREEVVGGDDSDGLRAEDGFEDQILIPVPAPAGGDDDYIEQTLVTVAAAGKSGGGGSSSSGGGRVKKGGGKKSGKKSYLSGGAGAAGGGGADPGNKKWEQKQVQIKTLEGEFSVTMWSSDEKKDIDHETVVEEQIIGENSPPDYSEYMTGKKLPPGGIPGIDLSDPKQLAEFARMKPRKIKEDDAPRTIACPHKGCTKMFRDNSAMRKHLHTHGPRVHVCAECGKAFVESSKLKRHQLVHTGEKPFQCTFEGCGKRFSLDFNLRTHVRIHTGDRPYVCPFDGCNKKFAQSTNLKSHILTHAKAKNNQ
Chain of YES1 (P07947 whole entry, looked up): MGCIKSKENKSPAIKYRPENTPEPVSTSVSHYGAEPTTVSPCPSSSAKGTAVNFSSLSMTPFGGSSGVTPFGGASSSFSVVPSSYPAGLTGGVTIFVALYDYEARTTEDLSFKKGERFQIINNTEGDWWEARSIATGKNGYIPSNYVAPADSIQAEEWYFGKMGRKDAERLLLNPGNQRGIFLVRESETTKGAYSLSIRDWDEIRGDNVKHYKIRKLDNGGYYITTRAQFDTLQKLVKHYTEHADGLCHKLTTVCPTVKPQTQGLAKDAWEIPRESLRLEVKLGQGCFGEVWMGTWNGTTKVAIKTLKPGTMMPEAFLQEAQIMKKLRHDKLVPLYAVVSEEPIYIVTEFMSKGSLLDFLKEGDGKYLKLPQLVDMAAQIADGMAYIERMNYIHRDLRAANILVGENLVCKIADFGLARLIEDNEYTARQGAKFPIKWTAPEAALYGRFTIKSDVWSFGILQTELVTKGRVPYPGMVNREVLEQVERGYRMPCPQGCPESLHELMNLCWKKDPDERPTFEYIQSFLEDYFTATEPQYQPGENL
Chain of YOD1 (Q5VVQ6 whole entry, looked up): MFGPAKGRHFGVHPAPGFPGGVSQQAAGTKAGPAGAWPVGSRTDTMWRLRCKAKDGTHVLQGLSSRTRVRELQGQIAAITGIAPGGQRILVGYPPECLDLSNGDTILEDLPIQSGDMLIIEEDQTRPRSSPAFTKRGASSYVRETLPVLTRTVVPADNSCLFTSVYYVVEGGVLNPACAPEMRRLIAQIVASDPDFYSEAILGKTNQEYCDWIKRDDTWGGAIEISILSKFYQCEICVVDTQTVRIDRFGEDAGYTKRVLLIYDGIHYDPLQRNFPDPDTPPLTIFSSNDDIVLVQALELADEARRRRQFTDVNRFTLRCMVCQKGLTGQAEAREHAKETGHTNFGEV
Chain of YAE1 (Q9NRH1 whole entry, looked up): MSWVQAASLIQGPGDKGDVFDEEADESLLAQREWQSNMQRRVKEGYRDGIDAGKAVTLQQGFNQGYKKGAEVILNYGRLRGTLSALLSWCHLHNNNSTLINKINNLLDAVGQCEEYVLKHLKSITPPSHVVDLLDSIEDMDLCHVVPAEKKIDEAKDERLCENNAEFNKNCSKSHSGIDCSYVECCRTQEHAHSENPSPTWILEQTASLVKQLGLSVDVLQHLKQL
Chain of YIPF6 (Q96EC8 whole entry, looked up): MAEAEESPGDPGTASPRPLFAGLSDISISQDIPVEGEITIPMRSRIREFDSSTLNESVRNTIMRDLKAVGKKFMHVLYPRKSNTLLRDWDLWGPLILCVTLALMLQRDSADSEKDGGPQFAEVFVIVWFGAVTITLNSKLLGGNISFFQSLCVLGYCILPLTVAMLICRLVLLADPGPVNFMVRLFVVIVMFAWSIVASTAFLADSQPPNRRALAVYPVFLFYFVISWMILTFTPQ
Chain of ZC3H18 (Q86VM9 whole entry, looked up): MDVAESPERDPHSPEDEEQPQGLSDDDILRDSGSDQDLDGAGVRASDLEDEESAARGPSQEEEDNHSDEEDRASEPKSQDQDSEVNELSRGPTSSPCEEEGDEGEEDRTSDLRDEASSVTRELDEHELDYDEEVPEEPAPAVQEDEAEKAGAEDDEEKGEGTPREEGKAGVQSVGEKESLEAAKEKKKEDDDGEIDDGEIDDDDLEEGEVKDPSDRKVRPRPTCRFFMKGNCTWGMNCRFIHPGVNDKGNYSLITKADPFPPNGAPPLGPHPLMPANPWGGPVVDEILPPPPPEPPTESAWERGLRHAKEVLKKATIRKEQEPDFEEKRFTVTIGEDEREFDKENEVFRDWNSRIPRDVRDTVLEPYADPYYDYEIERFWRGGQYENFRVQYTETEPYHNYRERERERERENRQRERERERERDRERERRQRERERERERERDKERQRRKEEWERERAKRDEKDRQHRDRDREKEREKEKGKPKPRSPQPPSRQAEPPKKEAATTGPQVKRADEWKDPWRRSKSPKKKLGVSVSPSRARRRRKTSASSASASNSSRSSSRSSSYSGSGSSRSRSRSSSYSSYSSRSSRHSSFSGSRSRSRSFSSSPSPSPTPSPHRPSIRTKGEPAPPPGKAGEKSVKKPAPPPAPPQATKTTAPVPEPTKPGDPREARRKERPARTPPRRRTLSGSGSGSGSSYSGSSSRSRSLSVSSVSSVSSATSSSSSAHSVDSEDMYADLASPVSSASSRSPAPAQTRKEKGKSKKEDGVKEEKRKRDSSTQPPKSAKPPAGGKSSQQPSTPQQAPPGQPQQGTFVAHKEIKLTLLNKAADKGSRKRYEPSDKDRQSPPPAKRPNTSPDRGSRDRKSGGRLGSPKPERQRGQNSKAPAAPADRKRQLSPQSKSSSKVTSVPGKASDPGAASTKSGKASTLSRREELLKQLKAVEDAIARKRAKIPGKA
Chain of YIPF4 (Q9BSR8 whole entry, looked up): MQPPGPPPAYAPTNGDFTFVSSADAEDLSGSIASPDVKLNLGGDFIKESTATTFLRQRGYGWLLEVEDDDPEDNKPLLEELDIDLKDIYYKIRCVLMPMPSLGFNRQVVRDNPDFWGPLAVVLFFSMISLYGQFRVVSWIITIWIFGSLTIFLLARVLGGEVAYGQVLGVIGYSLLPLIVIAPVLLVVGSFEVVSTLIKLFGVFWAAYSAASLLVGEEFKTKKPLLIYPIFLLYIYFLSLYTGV
Chain of YBX1 (P67809 whole entry, looked up): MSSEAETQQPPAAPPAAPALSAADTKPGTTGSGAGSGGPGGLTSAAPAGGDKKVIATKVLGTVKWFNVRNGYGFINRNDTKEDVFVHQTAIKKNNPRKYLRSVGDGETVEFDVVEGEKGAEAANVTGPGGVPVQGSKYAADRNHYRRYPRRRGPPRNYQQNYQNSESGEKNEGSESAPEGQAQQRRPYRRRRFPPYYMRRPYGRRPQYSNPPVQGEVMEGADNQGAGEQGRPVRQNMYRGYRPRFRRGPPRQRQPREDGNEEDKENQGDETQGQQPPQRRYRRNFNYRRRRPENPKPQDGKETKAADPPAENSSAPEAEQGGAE

Cn1c2cc(S(C)=O)sc2c2cnn(Cc3cccc(N)c3)c(=O)c21 (centres undefined)
log2 fold change [1]: 0.046
log2 fold change [2]: 0.183
log2 fold change [3]: 0.053
log2 fold change [4]: -0.06
log2 fold change [5]: 0.043
log2 fold change [6]: -0.097
log2 fold change [7]: -0.057
log2 fold change [8]: -0.04
log2 fold change [9]: 0.132
log2 fold change [10]: -0.068
log2 fold change [11]: -0.167
log2 fold change [12]: 0.101
log2 fold change [13]: -0.115
log2 fold change [14]: 0.045
log2 fold change [15]: -0.013
log2 fold change [16]: 0.049
log2 fold change [17]: 0.017
log2 fold change [18]: 0.135

Cn1cc(-c2ccc3nnc(C(F)(F)c4ccc5ncccc5c4)n3n2)cn1
log2 fold change [1]: 0.043
log2 fold change [2]: -0.136
log2 fold change [3]: 0.008
log2 fold change [4]: 0.108
log2 fold change [5]: 0.12
log2 fold change [6]: 0.032
log2 fold change [7]: 0.031
log2 fold change [8]: 0.057
log2 fold change [9]: -0.071
log2 fold change [10]: -0.037
log2 fold change [11]: -0.066
log2 fold change [12]: -0.007
log2 fold change [13]: -0.045
log2 fold change [14]: -0.056
log2 fold change [15]: 0.107
log2 fold change [16]: -0.009
log2 fold change [17]: -0.054
log2 fold change [18]: 0.008

c1cn2cc(-c3ccc4cn[nH]c4c3)nc(Nc3ccc(N4CCOCC4)cc3)c2n1 [entospletinib]
log2 fold change [1]: -0.07
log2 fold change [2]: 0.162
log2 fold change [3]: -0.219
log2 fold change [4]: -0.015
log2 fold change [5]: -0.161
log2 fold change [6]: -0.046
log2 fold change [7]: -0.105
log2 fold change [8]: -0.013
log2 fold change [9]: 0.009
log2 fold change [10]: 0.009
log2 fold change [11]: -0.017
log2 fold change [12]: 0.161
log2 fold change [13]: 0.006
log2 fold change [14]: 0.022
log2 fold change [15]: 0.053
log2 fold change [17]: 0.137
log2 fold change [18]: 0.097

O=C1NC(=O)C(c2cnc3ccccn23)=C1c1cn2c3c(cc(F)cc13)CN(C(=O)N1CCCCC1)CC2
log2 fold change [1]: -0.02
log2 fold change [2]: 0.126
log2 fold change [3]: 0.011
log2 fold change [4]: -0.087
log2 fold change [5]: 0.032
log2 fold change [6]: 0.01
log2 fold change [7]: 0.026
log2 fold change [8]: -0.079
log2 fold change [9]: -0.064
log2 fold change [10]: -0.04
log2 fold change [11]: -0.095
log2 fold change [12]: -0.239
log2 fold change [13]: -0.025
log2 fold change [14]: -0.013
log2 fold change [15]: -0.043
log2 fold change [16]: -0.226
log2 fold change [17]: 0.196
log2 fold change [18]: 0.03

Cc1ccc(NC(=O)c2cccc(N(C)C)c2)cc1NC(=O)c1ccc(O)cc1
log2 fold change [1]: 0.009
log2 fold change [2]: 0.011
log2 fold change [3]: 0.037
log2 fold change [4]: 0.025
log2 fold change [5]: -0.138
log2 fold change [6]: 0.024
log2 fold change [7]: -0.023
log2 fold change [8]: -0.028
log2 fold change [9]: 0.081
log2 fold change [10]: -0.008
log2 fold change [11]: -0.023
log2 fold change [12]: 0.082
log2 fold change [13]: 0.011
log2 fold change [14]: -0.012
log2 fold change [15]: -0.047
log2 fold change [16]: 0.101
log2 fold change [17]: 0.141
log2 fold change [18]: -0.02

Oc1cc(-c2nc(-c3ccccc3)[nH]c2-c2ccncc2)ccc1Cl
log2 fold change [1]: -0.015
log2 fold change [2]: -0.053
log2 fold change [3]: -0.112
log2 fold change [4]: -0.054
log2 fold change [5]: -0.05
log2 fold change [6]: -0.041
log2 fold change [7]: -0.024
log2 fold change [8]: -0.02
log2 fold change [9]: 0.213
log2 fold change [10]: -0.02
log2 fold change [11]: 0.284
log2 fold change [12]: -0.068
log2 fold change [13]: 0.096
log2 fold change [14]: -0.053
log2 fold change [15]: 0.121
log2 fold change [16]: -0.067
log2 fold change [17]: -0.064
log2 fold change [18]: 0.015

C[C@@H](N)c1ccc(C(=O)Nc2ccnc3[nH]ccc23)cc1
log2 fold change [1]: 0.1
log2 fold change [2]: 0.28
log2 fold change [3]: 0
log2 fold change [4]: -0.089
log2 fold change [5]: -0.077
log2 fold change [6]: -0.013
log2 fold change [7]: -0.037
log2 fold change [8]: -0.04
log2 fold change [9]: 0.163
log2 fold change [10]: -0.065
log2 fold change [11]: -0.302
log2 fold change [12]: 0.179
log2 fold change [13]: -0.178
log2 fold change [14]: -0.071
log2 fold change [15]: -0.071
log2 fold change [16]: 0.125
log2 fold change [17]: -0.013
log2 fold change [18]: -0.103

CCCCN(Cc1ccc(C(=O)NO)cc1)C(=O)Nc1ccccc1 [Nexturastat A]
log2 fold change [1]: 0.564
log2 fold change [2]: 0.231
log2 fold change [3]: 0.142
log2 fold change [4]: 0.021
log2 fold change [5]: 0.091
log2 fold change [6]: -0.011
log2 fold change [7]: 0.046
log2 fold change [8]: -0.011
log2 fold change [9]: -0.144
log2 fold change [10]: -0.048
log2 fold change [11]: -0.063
log2 fold change [12]: 0.34
log2 fold change [13]: -0.051
log2 fold change [14]: 0.069
log2 fold change [15]: 0.005
log2 fold change [16]: 0.106
log2 fold change [17]: -0.203
log2 fold change [18]: 0.11

CC[C@@H]1C(=O)N(C)c2cnc(Nc3ccc(C(=O)N[C@H]4CC[C@H](N5CCN(CC6CC6)CC5)CC4)cc3OC)nc2N1C(C)C [volasertib]
log2 fold change [1]: -0.101
log2 fold change [2]: 0.508
log2 fold change [3]: -0.038
log2 fold change [4]: 0.134
log2 fold change [5]: 0.058
log2 fold change [6]: -0.037
log2 fold change [7]: -0.265 (active)
log2 fold change [8]: -0.247
log2 fold change [9]: -0.022
log2 fold change [10]: 0.024
log2 fold change [11]: -0.073
log2 fold change [12]: -0.173
log2 fold change [13]: -0.016
log2 fold change [14]: -0.44 (active)
log2 fold change [15]: 0.754 (active)
log2 fold change [16]: -0.063
log2 fold change [18]: -0.085

O=C(CCCCCCNC(=O)c1cnc(N(c2ccccc2)c2ccccc2Cl)nc1)NO [citarinostat]
log2 fold change [1]: 0.04
log2 fold change [2]: -0.13
log2 fold change [3]: 0.008
log2 fold change [4]: 0.042
log2 fold change [5]: 0.023
log2 fold change [6]: 0.011
log2 fold change [7]: 0.099
log2 fold change [8]: 0.067
log2 fold change [9]: -0.077
log2 fold change [10]: 0.001
log2 fold change [11]: 0.02
log2 fold change [12]: -0.053
log2 fold change [13]: -0.013
log2 fold change [14]: 0.121
log2 fold change [15]: 0.106
log2 fold change [17]: -0.173
log2 fold change [18]: 0.028

Cn1cncc1[C@@](N)(c1ccc(Cl)cc1)c1ccc2c(c1)c(-c1cccc(Cl)c1)cc(=O)n2C [tipifarnib]
log2 fold change [1]: -0.008
log2 fold change [2]: 0.242
log2 fold change [3]: -0.001
log2 fold change [4]: 0.31 (active)
log2 fold change [5]: -0.059
log2 fold change [6]: -0.035
log2 fold change [7]: -0.048
log2 fold change [8]: -0.048
log2 fold change [9]: 0.125
log2 fold change [10]: 0.059
log2 fold change [11]: -0.112
log2 fold change [12]: 0.127
log2 fold change [13]: -0.123
log2 fold change [14]: 0.009
log2 fold change [15]: -0.053
log2 fold change [16]: -0.02
log2 fold change [18]: 0.111

COc1cc2nc(-c3cc(F)ccc3O)nc(N[C@@H]3CNC[C@H]3C(C)(C)O)c2cc1OC
log2 fold change [1]: 0.125
log2 fold change [2]: -0.054
log2 fold change [3]: -0.052
log2 fold change [4]: -0.094
log2 fold change [5]: 0.13
log2 fold change [6]: 0.043
log2 fold change [7]: 0.1
log2 fold change [8]: 0.018
log2 fold change [9]: 0.096
log2 fold change [10]: -0.062
log2 fold change [11]: -0.148
log2 fold change [12]: 0.028
log2 fold change [13]: -0.163
log2 fold change [14]: -0.268 (active)
log2 fold change [15]: 0.045
log2 fold change [16]: 0.022
log2 fold change [18]: -0.066

C[C@@H]1COCCN1c1cc(C2(S(C)(=O)=O)CC2)nc(-c2cccc3[nH]ccc23)n1
log2 fold change [1]: -0.039
log2 fold change [2]: -0.368
log2 fold change [3]: -0.035
log2 fold change [4]: 0.095
log2 fold change [5]: 0.019
log2 fold change [6]: 0.076
log2 fold change [7]: 0.015
log2 fold change [8]: 0.055
log2 fold change [9]: -0.079
log2 fold change [10]: 0.025
log2 fold change [11]: 0.074
log2 fold change [12]: 0.165
log2 fold change [13]: 0.011
log2 fold change [14]: 0.02
log2 fold change [15]: 0.22
log2 fold change [16]: -0.101
log2 fold change [17]: -0.088
log2 fold change [18]: -0.008

CCn1c(C(=O)N(C2CC2)C2CC2)cc2c3c(ncn3C)c(Nc3cc(C)n(C)n3)nc21
log2 fold change [1]: -0.018
log2 fold change [2]: -0.016
log2 fold change [3]: -0.243
log2 fold change [4]: 0
log2 fold change [5]: -0.01
log2 fold change [6]: 0.022
log2 fold change [7]: -0.077
log2 fold change [8]: -0.014
log2 fold change [9]: 0.027
log2 fold change [10]: 0.027
log2 fold change [11]: 0.039
log2 fold change [13]: 0.017
log2 fold change [14]: 0.044
log2 fold change [15]: 0.154
log2 fold change [19]: 0.005
log2 fold change [16]: -0.038
log2 fold change [17]: -0.033
log2 fold change [18]: 0.018

CNCc1ccc(-c2[nH]c3cc(F)cc4c3c2CCNC4=O)cc1 [rucaparib]
log2 fold change [1]: -0.078
log2 fold change [2]: 0.253
log2 fold change [3]: 0.169
log2 fold change [4]: -0.028
log2 fold change [5]: 0
log2 fold change [6]: 0.055
log2 fold change [7]: -0.07
log2 fold change [8]: -0.041
log2 fold change [9]: 0.002
log2 fold change [10]: -0.078
log2 fold change [11]: -0.016
log2 fold change [12]: -0.057
log2 fold change [13]: -0.041
log2 fold change [14]: -0.05
log2 fold change [15]: -0.071
log2 fold change [17]: -0.272
log2 fold change [18]: 0.029
